24 compounds from PubChem BioAssay (NCATS) can be followed below.

Unmarked numbers belong to inactive results. Records with an inconclusive call do not appear. Activity calls are given as the source filed them. The call rests on the fitted dose curve; in most records, active means well fitted curve in the direction sought with a large enough effect; inconclusive means small, poorly fitted or top-dose-only effect, or another doubt; inactive means no such curve, though single readings can be large; an effect the other way counts as inactive or inconclusive.

Assay [1] addresses Glutathione peroxidase 1 (Homo sapiens) (UniProt P07203). Description: Primary qHTS Assay for Inhibitors of Recombinant Selenoprotein Glutathione Peroxidase 1 (GPX1) (AID 1845191). Further: nearly all actives have a fitted effect of over 65% in size. The method, boiled down:
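Recombinant GPX1 (10 nM final) was preincubated with compound for 30 min at room temperature, then reacted with 1 mM GSH, 0.5 mM CHP, 0.5 mM NADPH and 100 nM glutathione reductase; NADPH fluorescence (340/450 nm) was read at 0 and 15 min.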
A general note: qHTS replaces the single test concentration by a dilution series.

Assay [2] has as its target Phospholipid hydroperoxide glutathione peroxidase GPX4 (Homo sapiens) (UniProt P36969). Kind of assay: Primary qHTS Assay for Inhibitors of Recombinant Selenoprotein Glutathione Peroxidase 4 (GPX4) (AID 1845192). Further: nearly all actives have a fitted effect of over 65% in size. On activity change, negative = inhibition: series mostly up to about 50 µM; on the % scale 0 is the no-effect control and ±100 the full control effect. The method, boiled down:
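GR-coupled readout: 100 nM GR, 1 mM GSH, 0.5 mM NADPH; NADPH fluorescence (ex 340/em 450 nm) read at t=0 and after 15 min RT. GPX4 200 nM, preincubated 30 min with compound; substrate 0.5 mM CHP.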

Assay [3] addresses Luciferin 4-monooxygenase (Photinus pyralis) (UniProt P08659). Kind of assay: Primary firefly luciferase (FLuc) qHTS assay for identification of artifact compounds. (AID 1845220). Further: nearly all actives have a fitted effect of over 60% in size. Further: potency means the concentration at half of the fitted maximal effect.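 On activity change, negative = inhibition: series mostly up to about 54 µM; plate controls were DMSO vehicle for no effect and no enzyme for full effect.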 The method, boiled down:
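In this counter-screen for luciferase artifacts, test compounds met substrate (10 uM each luciferin and ATP) before 10 nM enzyme started the reaction. Light output was measured 5 min later.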

Assay [4] can be described thus: Primary fluorescence-based thiol-reactive (MSTI) qHTS assay for identification of artifact compounds. (AID 1845221). Further: nearly all actives have a fitted effect of over 65% in size. Further: potency means the concentration at half of the fitted maximal effect.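 On activity change, negative = thiol reactive: series mostly up to about 54 µM; thiol-reactive compounds lower the probe fluorescence signal.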 The method, boiled down:
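One-hour, room-temperature, dark incubation of compound with 4 uM MSTI in PBS (pH 7.4, 2% DMSO) precedes a fluorescence read at 525 nm excitation, 598 nm emission; Hill-equation fitting yields concentration-response values.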

Chain of Phospholipid hydroperoxide glutathione peroxidase GPX4 (Homo sapiens) (P36969 whole entry, looked up): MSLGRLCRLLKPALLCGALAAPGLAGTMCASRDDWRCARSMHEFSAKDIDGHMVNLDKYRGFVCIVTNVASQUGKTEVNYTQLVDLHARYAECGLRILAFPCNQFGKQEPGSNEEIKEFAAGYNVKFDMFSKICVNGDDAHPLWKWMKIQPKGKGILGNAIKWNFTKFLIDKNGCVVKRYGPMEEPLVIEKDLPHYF
Chain of Glutathione peroxidase 1 (Homo sapiens) (P07203 whole entry, looked up): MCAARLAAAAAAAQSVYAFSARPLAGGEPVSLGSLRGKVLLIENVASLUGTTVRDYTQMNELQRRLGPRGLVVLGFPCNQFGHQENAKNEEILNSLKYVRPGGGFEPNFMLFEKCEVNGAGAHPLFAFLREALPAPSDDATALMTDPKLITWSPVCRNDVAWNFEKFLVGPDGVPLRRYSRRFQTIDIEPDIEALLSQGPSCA

In the case of `COc1cc(O)c2c(c1Cl)CC(C)OC2=O` (stereo unspecified), the Potency result in assay [1], in assay [2], in assay [3] and in assay [4] was “inactive” in each case.

As to `O=C(C1OC1/C=C/c1ccc2c(c1)OCO2)N1CCCCC1` (stereo unspecified), the Potency result in assay [1], in assay [2], in assay [3] and in assay [4] was “inactive” each time.

Consider `C=C1C[C@]23C[C@@]1(O)CC[C@H]2[C@@]12C=C[C@H](O)[C@@](C)(C(=O)O1)[C@H]2[C@@H]3C(=O)O`, for which the Potency entry in assay [1], in assay [2], in assay [3] and in assay [4] was “inactive” throughout.

Regarding `O=C(O)CC1CCC(c2ccc(-c3ccc(Nc4ccc(C(F)(F)F)nc4)cn3)cc2)CC1` (stereo unspecified), the Potency entry in assay [1], in assay [2], in assay [3] and in assay [4] was “inactive” in each case.

Regarding `C=C1C(=O)OC[C@H]2C(C(=O)O)=CC3CC(C)(C)C[C@@]132` (stereo partly specified), the Potency entry in assay [1], in assay [2] and in assay [3] was “inactive” each time. Further, the Potency in assay [4] is 21.2 µM (active).

As to `C=C1CC[C@@H]2[C@](C)(CO)[C@H](O[C@@H]3O[C@H](CO)[C@@H](O)[C@H](O)[C@H]3O)CC[C@@]2(C)[C@@H]1C/C=C1/C(=O)OC[C@H]1O`, the Potency result in assay [1], in assay [2] and in assay [3] was “inactive” in each case. Besides, the Potency in assay [4] was 6.53 µM (active).

For `CC1=C2C[C@H]3OC(=O)[C@H](O)[C@@]4(O)[C@@H](C)[C@@H](O)[C@H](O)C([C@@]2(C)[C@H](O)[C@@H](O)C1)[C@@]34C` (stereo partly specified), the Potency entry in assay [1], in assay [2], in assay [3] and in assay [4] was “inactive” each time.

For the compound `C/C=C(\C)C(=O)OC1C(C)C2(O)C3C=C(C)C(=O)C3CC(CO)=CC2C2C(C)(C)C12OC(C)=O` (stereo unspecified), the Potency result in assay [1], in assay [2], in assay [3] and in assay [4] was “inactive” throughout.

Take `CCCC1=CC2=C(CO1)C(=O)C(C)(O)C(OC(=O)c1c(C)cc(OC)cc1O)C2` (stereo unspecified): the Potency entry in assay [1], in assay [2], in assay [3] and in assay [4] was “inactive” throughout.

`CC1(C)CC[C@]2(C(=O)O)CC[C@]3(C)C(=CCC4[C@@]5(C)C[C@@H](O)[C@H](O)[C@@](C)(CO)C5CC[C@]43C)C2C1` (stereo partly specified): the Potency entry in assay [1], in assay [2], in assay [3] and in assay [4] was “inactive” each time.

Take `CC(C)[C@@H](C(=O)O)N1Cc2c(cc(O)c3c2O[C@]2(C3)[C@H](C)CCC3C(C)(C)[C@H](O)[C@H](O)C[C@@]32C)C1=O` (stereo partly specified): the Potency result in assay [1], in assay [2], in assay [3] and in assay [4] was “inactive” throughout.

For `CC[C@H]1OC(=O)[C@H](C)C(=O)[C@H](C)[C@@H](OC2O[C@H](C)C[C@H](N(C)C)[C@H]2O)[C@@H](C)C[C@@H](C)C(=O)/C=C/[C@]1(C)O` (stereo partly specified), the Potency result in assay [1], in assay [2], in assay [3] and in assay [4] was “inactive” each time.

For the compound `Cc1cc(CO)c(O)c(C(=O)CC2CC(=O)NC(=O)C2)c1`, the Potency result in assay [1], in assay [2], in assay [3] and in assay [4] was “inactive” in each case.

Take `CC[C@H](NC(=O)c1c(O)c(-c2ccccc2)nc2ccccc12)c1ccccc1`: the Potency entry in assay [1], in assay [2] and in assay [3] was “inactive” each time. The Potency in assay [4] was 2.67 µM (active).

As to `C[C@@H](CC[C@@H]1[C@@]2(C)CCCC(C)(C)C2CC[C@@]1(C)O)CC(=O)O` (stereo partly specified), the Potency entry in assay [1], in assay [2], in assay [3] and in assay [4] was “inactive” throughout.

For the compound `COC(=O)C1=CO[C@@H](O[C@@H]2O[C@H](CO)[C@@H](O)[C@H](O)[C@H]2O)[C@@H]2[C@@H](CO)[C@@H](O)C(O)[C@H]12` (stereo partly specified), the Potency result in assay [1], in assay [2], in assay [3] and in assay [4] was “inactive” in each case.

With `C=C(CC/C=C(\C)C(=O)O)C1(O)CC=C(C)CC1` (stereo unspecified), the Potency entry in assay [1], in assay [2], in assay [3] and in assay [4] was “inactive” in each case.

As to `C[C@]12CC[C@@H]3c4ccc(O)cc4CC[C@H]3[C@@H]1C[C@@H](O[C@@H]1O[C@H](C(=O)O)[C@@H](O)[C@H](O)[C@H]1O)[C@@H]2O`, the Potency result in assay [1], in assay [2], in assay [3] and in assay [4] was “inactive” in each case.

For `CC1(C)CC=C(C#Cc2ccccc2)c2cc(/C=C/c3ccc(C(=O)O)cc3)ccc21`, the Potency entry in assay [1], in assay [2] and in assay [4] was “inactive” throughout. For the same compound, the Potency in assay [3] was 10.7 µM (active).

`CC(C)(OC1OC(CO)C(O)C(O)C1O)C1CCC(O)(CO)C2CC(=O)C(C)(O)C2C1` (stereo unspecified): the Potency entry in assay [1], in assay [2], in assay [3] and in assay [4] was “inactive” in each case.

In the case of `O=C(O)CCc1cccc(O)c1O[C@@H]1O[C@H](CO)[C@@H](O)[C@H](O)[C@H]1O`, the Potency entry in assay [1], in assay [2] and in assay [3] was “inactive” each time. Further, in assay [4], the Potency is 14.7 µM (active).

Take `Cc1occc(=O)c1O[C@@H]1O[C@H](COC(=O)CC(C)(O)CC(=O)O)[C@@H](O)[C@H](O)[C@H]1O` (stereo partly specified): the Potency result in assay [1], in assay [2], in assay [3] and in assay [4] was “inactive” throughout.

Take `CC1C(O)C(O)C2C(C(=O)OCCc3ccc(O)cc3)=COC(O[C@@H]3O[C@H](CO)[C@@H](O)[C@H](O)[C@H]3O)C12` (stereo partly specified): the Potency result in assay [1], in assay [2] and in assay [3] was “inactive” in each case. In addition, in assay [4], the Potency is 1.84 µM (active).

As for `CC1OC(O[C@@H]2[C@@H](O)[C@H](OC(=O)[C@]34CCC(C)(C)C[C@H]3C3=CCC5[C@@]6(C)CC[C@H](O[C@@H]7O[C@H](C(=O)O)[C@@H](O)[C@H](O[C@@H]8OC[C@@H](O)[C@H](O)[C@H]8O)[C@H]7O[C@@H]7O[C@H](CO)[C@H](O)[C@H](O)[C@H]7O)[C@@](C)(C=O)C6CC[C@@]5(C)[C@]3(C)C[C@H]4O)O[C@H](C)[C@@H]2OC2OC(C)C(OC3OCC(O)C(O)C3O)C(O)C2O)C(O)C(O)C1O` (stereo partly specified), the Potency entry in assay [1] and in assay [2] was “inactive” each time. Further, the activity change, negative = inhibition in assay [3] was 1.64% [at 11.6 µM]. Also, the activity change, negative = thiol reactive in assay [4] is 288% [at 11.5 µM].
